# Paper PMC4336329 (PLoS ONE, 2015)
# The campaign covered roughly 310,000 compounds. About 14,000 (4.5%) showed an effect of 50% or more. The effect is printed as a negative number. This is one part of a sample in which strong results are shown more often than they occur.
# Biological target: human ether-à-go-go-related gene (hERG) potassium channel (human, UniProt Q12809)
# Experiment: primary screen, population patch clamp on CHO cells stably expressing hERG; higher = less effect of the substance
# 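Further: peak tail current of the secondary pulse compared with the same well before compound.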
# human ether-à-go-go-related gene (hERG) potassium channel, sequence (Q12809 whole entry, looked up): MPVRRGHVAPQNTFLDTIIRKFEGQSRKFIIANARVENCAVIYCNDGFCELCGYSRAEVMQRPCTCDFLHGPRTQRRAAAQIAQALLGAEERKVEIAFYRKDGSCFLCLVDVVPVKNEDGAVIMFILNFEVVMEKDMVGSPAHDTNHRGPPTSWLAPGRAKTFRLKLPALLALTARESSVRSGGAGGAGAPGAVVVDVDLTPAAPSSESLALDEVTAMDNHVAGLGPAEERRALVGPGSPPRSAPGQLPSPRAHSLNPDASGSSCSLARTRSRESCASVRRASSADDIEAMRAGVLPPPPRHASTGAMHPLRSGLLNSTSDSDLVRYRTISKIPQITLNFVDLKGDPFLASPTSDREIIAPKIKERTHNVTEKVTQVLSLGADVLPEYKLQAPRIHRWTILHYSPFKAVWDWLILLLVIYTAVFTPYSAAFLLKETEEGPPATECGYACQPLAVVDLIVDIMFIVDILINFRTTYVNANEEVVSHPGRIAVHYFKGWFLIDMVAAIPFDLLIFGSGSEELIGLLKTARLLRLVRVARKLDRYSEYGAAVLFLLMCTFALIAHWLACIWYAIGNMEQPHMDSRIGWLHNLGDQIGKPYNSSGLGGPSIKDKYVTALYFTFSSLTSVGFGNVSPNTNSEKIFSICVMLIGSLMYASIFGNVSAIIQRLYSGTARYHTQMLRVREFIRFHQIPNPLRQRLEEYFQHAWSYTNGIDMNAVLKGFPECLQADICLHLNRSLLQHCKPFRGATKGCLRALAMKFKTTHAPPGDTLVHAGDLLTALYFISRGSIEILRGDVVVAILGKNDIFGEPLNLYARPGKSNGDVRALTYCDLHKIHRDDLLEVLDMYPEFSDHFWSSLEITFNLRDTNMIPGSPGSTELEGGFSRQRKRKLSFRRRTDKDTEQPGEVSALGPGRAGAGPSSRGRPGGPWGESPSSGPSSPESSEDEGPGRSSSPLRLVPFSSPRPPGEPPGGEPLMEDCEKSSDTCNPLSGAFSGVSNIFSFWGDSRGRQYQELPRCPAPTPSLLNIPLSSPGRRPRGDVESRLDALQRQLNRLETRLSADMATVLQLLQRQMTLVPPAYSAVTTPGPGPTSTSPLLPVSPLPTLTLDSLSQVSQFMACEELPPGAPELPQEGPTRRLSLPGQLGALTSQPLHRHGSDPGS
row,SMILES,"hERG current change (%, negative = inhibition) at 10uM [%]"
1,CC(C)O.COc1cc(/C=N/NC(=O)c2ccc(O)cc2)ccc1Oc1ccc([N+](=O)[O-])cn1,-32
2,O=C(NC(NC1CCS(=O)(=O)C1)C(=O)c1ccccc1)c1ccc(Cl)cc1 (centres unmarked),-51.6
3,CN(C)CCN1C(=O)C2C3C=CC(C3)C2C1=O (centres unmarked),20.6
4,CC1CCCN(CCCNC(=O)CCn2nc(-c3ccccc3)ccc2=O)C1 (centres unmarked),-39
5,O=C(CN(Cc1ccc2c(c1)OCO2)C(=O)CNS(=O)(=O)c1ccccc1)NCc1ccco1,-22
6,O=Cc1c(Cl)cccc1Cl,13.9
7,CCn1c(=Nc2ccc(N3CCOCC3)cc2)ccc2ccccc21,-66.8
8,COc1ccc(-n2c(C)c([N+](=O)[O-])c3ccc(O)c(CN(C)C)c32)cc1,-57.6
9,CCOc1ccccc1NC(=O)N1CCC(c2nc3ccc(C)cc3[nH]2)CC1,-55.5
10,O=C(C1CCCN(S(=O)(=O)c2ccc(Cl)cc2)C1)N(Cc1cccs1)C1CC1 (centres unmarked),-63
11,CCCCc1cc(=O)oc2c(C)c(OCC(=O)N3CCC(C(=O)O)(c4ccccc4)CC3)ccc12,6.82
12,COc1ccc(/C=C2/C(=O)N=C(N)N2C)cc1OC,7.3
13,OC(COc1cccc2ccccc12)CN1CCN(c2cccc(Cl)c2)CC1 (centres unmarked),1.82
14,O=c1c2ccccc2nc(/C=C/c2ccccn2)n1-c1ccccc1,10.9
15,O=C(C1=C[C@@H](c2coc3ccccc3c2=O)C[C@@H](OCCCCO)O1)N1CCN(Cc2ccccc2)CC1,-57.9
16,CCOCCCn1c(SCC(=O)NCc2ccc3c(c2)OCO3)nc2ccccc2c1=O,-59
17,CCOc1cccc(CN2CCC(n3nccc3NC(=O)C3CC3)CC2)c1O,-64.2
18,CN(CC(=O)Nc1cccc(F)c1)C(=O)c1ccc(N2CCCCCC2)c([N+](=O)[O-])c1,17.9
19,N/C(=N\OS(=O)(=O)c1ccc2ccccc2c1)c1cccnc1,5.24
20,CCC(C)c1ccc(NC(=S)NC(C)C2CCCO2)cc1 (centres unmarked),-6.84
21,O=C(C1CCC1)N1CCN(c2ccc(C(F)(F)F)cc2[N+](=O)[O-])CC1,-64
22,CCC(=O)N1c2ccc(S(=O)(=O)NCCc3ccc(OC)c(OC)c3)cc2CC1C (centres unmarked),10.3
23,S=C1CCC(c2ccc(Cl)cc2)=NN1c1ccccc1,4.79
24,CCOC(=O)c1sc2nc(SCC#N)n(CCCN3CCCC3=O)c(=O)c2c1C,-62.9
25,COC(=O)C1=C(C(=O)OC)N2C=CC=CC2(C)C(C(=O)OC)=C1C(=O)OC (centres unmarked),-5.49
26,COc1ccc(/C=N/N2CCN(c3ccccc3OC)CC2)cc1OC,-19.7

row,SMILES,"hERG current change (%, negative = inhibition) at 10uM [%]"
1,CCOc1ccc(-c2nc(C#N)c(N3CCN(CC)CC3)o2)cc1,-47.3
2,COC(=O)c1ccc(NC(=O)c2c(C(=O)Nc3ccccc3)sc3nc(C)cc(=O)n23)cc1,15.3
3,COC(C/C=C\[C@@H](O)[C@H](C)OCc1ccccc1)OC,25.7
4,COc1ccc2cc(-c3ccccc3)ncc2c1,5.65
5,CCOCCCNCc1ccc(OCc2ccccc2C)c(OC)c1.Cl,-24.4
6,CCC1CCCCN1C(=O)Nc1cccc(NC(=O)N2CCCCC2CC)c1 (centres unmarked),9.57
7,COC(=O)c1ccc(OCCN2CCCCCC2)cc1.O=C(O)C(=O)O,-1.51
8,O=C(CSc1nc2c(cnn2-c2ccccc2)c(=O)[nH]1)N1N=C(c2cccs2)CC1c1ccc(F)cc1 (centres unmarked),16
9,CSc1nc(N2CCOCC2)c2c3c(sc2n1)CCCC3,-2.32
10,Cc1cc(NC(=O)CN(C)S(=O)(=O)c2ccc(-c3ccc(=O)[nH]n3)s2)ccc1Br,7.95
11,COc1ccc2cc(C(C)C(=O)N3CCC(C)CC3)ccc2c1 (centres unmarked),-71.9
12,CCC(C)NC(=O)COC(=O)c1cccnc1Nc1ccccc1F (centres unmarked),8.21
13,COCCN(C/C=C/c1ccccc1)C/C=C/c1ccccc1,-69.4
14,COc1ccc(N2CC(C(=O)Nc3nc4ccc(S(C)(=O)=O)cc4s3)CC2=O)cc1 (centres unmarked),3.32
15,Cc1sc(N)c(C(=O)c2ccccc2)c1C,9.41
16,N#CC(=C=[N-])c1nc2ccccc2nc1-[n+]1ccccc1,-2.11
17,Cc1ccc(C(=O)N2CCN(CCNC(=O)C(=O)NC(C)C)CC2)cc1,9.12
18,COC(=O)C1=C(C)N=c2s/c(=C/c3cccs3)c(=O)n2C1c1cccs1 (centres unmarked),-7.35
19,CCCCCCCN1CCN=C1Nc1ccccc1,-58
20,O=C(NCc1ccccc1)C1=C[C@H](c2coc3ccccc3c2=O)C[C@H](OCCCCO)O1,-55.4
21,Cn1c(N)c(C(=O)COC(=O)CSc2ccccc2)c(=O)n(C)c1=O,-33.6
22,Cc1cc(C)c(OCCCNC2CCCC2)c(Br)c1.O=C(O)C(=O)O,-34.5
23,CCOC(=O)c1nn(-c2ccccc2)c2nnc(Cc3ccc(Cl)cc3)c(=O)n12,3.57
24,CCOC(=O)CNC(=S)N(CCCN1CCCCC1)Cc1cccs1,-62.6
25,O=C(CSc1nc2ccccc2[nH]1)NCc1ccco1,-1.16
26,CCOC(=O)C(CCSC)NC(=O)CN.Cl (centres unmarked),-6.89

row,SMILES,"hERG current change (%, negative = inhibition) at 10uM [%]"
1,Cc1ccc2c(c1)C(=O)N(CCCCO)C2=O,20.1
2,COc1cccc(NC(=O)c2cc([N+](=O)[O-])ccc2NCc2cccnc2)c1,-44
3,CN([C@@H](C(=O)OC(C)(C)C)c1ccccc1)S(=O)(=O)c1cccc(S(=O)(=O)N(C)[C@@H](C(=O)OC(C)(C)C)c2ccccc2)c1,14.3
4,COc1cccc(C(=O)NCCN2CCN(c3ccc(Cl)cc3)CC2)c1,-49.8
5,Cc1ccc(CNC(=O)/C=C/c2ccc(Br)o2)cc1,-26.2
6,O=C(O)CCNC(=O)/C(=C/C=C/c1ccccc1)NC(=O)c1ccccc1,16.6
7,CN(CC(=O)Nc1ccccc1Cl)C(=O)COC(=O)CN1C(=O)NC2(CCCC2)C1=O,9.31
8,Cc1cc(C)nc(SCc2nnc(SCC(=O)NCc3ccco3)n2-c2ccccc2)n1,-14.5
9,CCOc1ccc(OCC(=O)OCC(=O)N2CCN(C(=O)c3ccco3)CC2)cc1,-21.9
10,CCOC(=O)c1nc2cc3n(c(C)c-2c1C)C(C)C(C)=C3C.Cl (centres unmarked),-42.8
11,O=C(COc1ccc(Br)cc1Cl)NC(=O)NC1CCCC1,-9.03
12,COc1ccc(-c2noc(CCC(=O)NCCCN3CCC(C)CC3)n2)cc1,-5.81
13,COc1ccc(C(CNC(=O)C(=O)Nc2ccc3c(c2)OCCO3)N2CCN(C)CC2)cc1 (centres unmarked),-45.1
14,O=c1nc2ccccc2c2n1CC(CN1CCN(c3ccc(F)cc3)CC1)N2 (centres unmarked),-68.6
15,O=C(CSc1nc2ccccc2c(=O)n1CC1CCCO1)NCc1ccccc1 (centres unmarked),-11
16,CN(C)c1oc(/C=C/c2ccccc2)nc1C#N,8.93
17,Cc1cccnc1CN1CCN(Cc2nc(C(c3ccccc3)c3ccccc3)no2)CC1,-56.2
18,O=C(Nc1cccc(Cl)c1)Nc1nnc(-c2ccccc2)o1,3.18
19,COc1ccc(S(=O)(=O)Nc2ccc(C(F)(F)F)cc2)cc1OC,-12.4
20,CCOC(=O)c1[nH]c2ccccc2c1NC(=S)Nc1cccc(C)c1C,-5.81
21,Cl.c1ccc(CN2CCN(CCN3CCn4c3nc3ccccc34)CC2)cc1,-75.8
22,NNc1nc2sc3c(c2c(=O)[nH]1)CCc1ccccc1-3,7.46
23,COc1ccc(S(=O)(=O)N(CCC(=O)O)Cc2ccccc2)cc1,13.7
24,COc1ccc(NC(=O)CCCN2C(=O)CN(C)C2=O)c(OC)c1,-4.4
25,C#CCOCCOCCOCCNc1nc(N2CCN(C(=O)Cn3cc(CC(C)O)nn3)CC2)nc(N2CCN(C(=O)Cn3cc(CC(C)O)nn3)CC2)n1 (centres unmarked),-7.58
